Results on 16 compounds are retold here after PubChem BioAssay (NCI).

This is part of a sample that, as a whole, favours compounds with a hit. Of some 83,000 tested, about 20% had one in any assay.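 Interpretation: 100, growth as untreated; towards 0, rising growth inhibition; 0, no net growth; 0 to -100, cell death. Compounds scoring below 10 were considered active.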 Unmarked numbers belong to inactive results. Active and inactive are the calls of the source.

Assay in all cases: NCI-60 one-dose screen, 48 h (100 = growth as untreated, 0 = no growth, -100 = all killed)
Common to all, as to conditions: 10 µM unless noted

In assay [1] the test system is BT-549 breast.
Assay [2] has as its system MDA-MB-435 melanoma.
In assay [3] the test system is SW-620 colon.
Assay [4] concerns MCF7 breast.
For assay [5], the system named is HCT-116 colon.
In assay [6] the test system is HCC-2998 colon.
Assay [7] has as its system KM12 colon.

As for `COC(=O)c1ccc2[nH]c(O)c(C(=Nc3ccc(N(C)C(=O)CN4CCN(C)CC4)cc3)c3cccc(OC)c3)c2c1`, the growth in assay [1] was 11.2%; in assay [2] it was 31.8%; in assay [3], 2.03% (active); in assay [4], 6.86% (active); in assay [5] it was -5.68% (active); in assay [6] it was 20.3%. In addition, the growth in assay [7] is 4.88% (active).

As for `O=C1/C(=N\c2cc(=O)[nH]n2S(=O)(=O)c2ccccc2)Nc2ccccc21`, the growth in assay [1] is 106%; in assay [2], 108%; in assay [3], 99.3%; in assay [4] it was 96.5%; in assay [5], 99.3%; in assay [6], 104%. Also, the growth in assay [7] was 99.4%.

On to `COc1ccccc1C(=O)Nc1cccc(-c2cc(=O)c3c(OC)c(OC)c(OC)cc3o2)c1`, for which the growth was 45.9% in assay [1]; 43.5% in assay [2]; 63.4% in assay [3]; 53.4% in assay [4]; 36.7% in assay [5]; 67.8% in assay [6]. Further, the growth in assay [7] was 38.4%.

With `CC/C(=N\Nc1nc2ccccc2n1C)c1ccccn1`, the growth is 21% in assay [1]; 18.9% in assay [2]; 30% in assay [3]; 8.78% (active) in assay [4]; 11.7% in assay [5]; 32.3% in assay [6]. For the same compound, the growth in assay [7] is 18.5%.

As to `CC1(C)Oc2cc3oc(=O)ccc3cc2C[C@@H]1OCCOS(=O)(=O)c1ccc(C#N)cc1`, the growth is 90.3% in assay [1]; 94.9% in assay [2]; 89.3% in assay [3]; 82.3% in assay [4]; 110% in assay [5]; 103% in assay [6]. In addition, the growth in assay [7] was 103%.

As for `C=C(C)[C@@H]1CC[C@]2(COC(=O)c3ccccc3C(=O)O)CC[C@]3(C)[C@H](CC[C@@H]4[C@@]5(C)CCCNC(C)(C)[C@@H]5CC[C@]43C)[C@@H]12`, the growth in assay [1] is 72.6%; in assay [2], 60.9%; in assay [3], 70.5%; in assay [4], 26.3%; in assay [5] it was 32.2%; in assay [6] it was 72.1%. In assay [7], the growth was 51.9%.

In the case of `Cc1ncc(C(=O)Nc2ccc(CN3CCN(C)CC3)c(C(F)(F)F)c2)cc1C#Cc1cnc(NC2CC2)c2ncccc12`, the growth was -91.7% (active) in assay [1]; -86.4% (active) in assay [2]; -74.3% (active) in assay [3]; -76.8% (active) in assay [4]; -90% (active) in assay [5]; -54.4% (active) in assay [6]. Further, the growth in assay [7] was -82.6% (active).

`COC(=O)c1ccc(C(=Nc2ccc(N(C)C(=O)CN3CCN(C)CC3)cc2)c2c(O)[nH]c3ccc(C(=O)OC)cc23)cc1`: the growth in assay [1] is 45.8%; in assay [2], 43.6%; in assay [3], 18.9%; in assay [4] it was 23.5%; in assay [5] it was 10.9%; in assay [6] it was 54.5%. Also, the growth in assay [7] was 15.3%.

For `c1ccc(C(=NNc2nc3ccccc3o2)c2ccccn2)nc1`, the growth was 18.7% in assay [1]; 25.2% in assay [2]; 29.7% in assay [3]; 6.93% (active) in assay [4]; 4.99% (active) in assay [5]; 44.3% in assay [6]. In addition, the growth in assay [7] is 24.6%.

In the case of `Cc1ncc(C(=O)Nc2ccc(CN3CCN(C)CC3)c(C(F)(F)F)c2)cc1C#Cc1c(N)ncc2ccccc12`, the growth is -96.4% (active) in assay [1]; -92.3% (active) in assay [2]; -60.6% (active) in assay [3]; -71.7% (active) in assay [4]; -88.2% (active) in assay [5]; -89.6% (active) in assay [6]. For the same compound, the growth in assay [7] was -68.1% (active).

Consider `CC(=O)OC1/C=C\CC/C=C\C1` (configuration not stated), for which the growth in assay [1] is 110%; in assay [2], 103%; in assay [3] it was 101%; in assay [4], 106%; in assay [5] it was 107%; in assay [6] it was 129%. In addition, in assay [7], the growth is 103%.

For the compound `C/C(=N\Nc1ccc(Cl)cn1)c1ccc2ccccc2n1`, the growth is 21.6% in assay [1]; 31.9% in assay [2]; 27.5% in assay [3]; 7.14% (active) in assay [4]; 6.22% (active) in assay [5]; 38.1% in assay [6]. For the same compound, the growth in assay [7] is 20.2%.

As for `CC(C)OC(=O)c1ccc2n1CCCc1cnc(Nc3ccccc3)nc1-2`, the growth was 86.4% in assay [1]; 42.7% in assay [2]; 91% in assay [3]; 65.4% in assay [4]; 73.2% in assay [5]; 104% in assay [6]. The growth in assay [7] was 52.8%.

Consider `COc1cc(-c2nc3c(c(C)nc4c3nnn4-c3ccccc3)c(=O)o2)cc(OC)c1OC`, for which the growth in assay [1] was 105%; in assay [2] it was 106%; in assay [3], 107%; in assay [4] it was 97.5%; in assay [5], 99.3%; in assay [6] it was 130%. The growth in assay [7] is 110%.

For `CCc1ccc(C(=Nc2ccc(N(C)C(=O)CN3CCN(C)CC3)cc2)c2c(O)[nH]c3ccc(C(=O)OC)cc23)cc1`, the growth in assay [1] was -87.9% (active); in assay [2], -20.5% (active); in assay [3] it was -67.3% (active); in assay [4], -68.4% (active); in assay [5], -67.9% (active); in assay [6], -92% (active). Besides, the growth in assay [7] was -60.8% (active).

Take `COC(=O)Nc1nc2ccc(C(=O)c3ccccc3N(C)C3COC3)cc2[nH]1`: the growth in assay [1] was 60.4%; in assay [2], -42.1% (active); in assay [3], 14.9%; in assay [4], 19%; in assay [5] it was 30.4%; in assay [6] it was 67.2%. Further, the growth in assay [7] was 17%.
